For 5 compounds, composite z-score and z-score results are on record in PubChem BioAssay.

The subject of assay [1] is Plasmodium falciparum Sir2 (PF13_0152, Sir2A). The assay can be described thus: Plasmodium falciparum Sir2A binding compounds – biochemical, small-molecule microarray, 635 nm fluorescence, primary screen (AID 1098).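 Further: score merges spot fluorescence intensity with its signal-to-noise ratio.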 The settings on record: fluorescence 635 nm, higher = more signal.
Assay [2] in a line: probe aDKK1 binding to arrayed compounds – biochemical, biotinylated probe, 635/667 nm fluorescence, primary screen (AID 1099).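 Further: score merges 667nm spot fluorescence with signal to noise across triplicate slides.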 The settings on record: small-molecule microarray, higher = more signal.
Assay [3] in a line: probe aCHRDL2 binding to arrayed compounds – biochemical, biotinylated probe, 635/667 nm fluorescence, primary screen (AID 1100). The settings on record: small-molecule microarray, higher = more signal.
A short description of assay [4]: change in splice reporter luminescence, either direction, cell-based, HEK293, spliceosome inhibition project, primary screen (AID 1101).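 Further: HEK293 cells carrying a splicing-competent luciferase reporter gene; test concentration not given here.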 The settings on record: HEK293 splicing luciferase reporter, 24 h, higher = more signal, called active from +8 up or from −8 down.
The target of assay [5] is Fibroblast growth factor 10 (Homo sapiens) (UniProt O15520). The assay can be described thus: compounds binding fibroblast growth factor 10 – biochemical, small-molecule microarray, 635 nm fluorescence, primary screen (AID 1102). The settings on record: FGF10 binding, fluorescence 635 nm, higher = more signal.
Sequence of Fibroblast growth factor 10 (Homo sapiens) (O15520 whole entry, looked up): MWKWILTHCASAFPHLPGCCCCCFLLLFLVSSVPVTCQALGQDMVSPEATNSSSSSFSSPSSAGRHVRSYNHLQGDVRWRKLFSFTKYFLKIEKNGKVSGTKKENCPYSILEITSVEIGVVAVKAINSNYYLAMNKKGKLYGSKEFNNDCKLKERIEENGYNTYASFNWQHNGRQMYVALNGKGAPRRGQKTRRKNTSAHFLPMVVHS
Assay [6] deals with glycogen synthase kinase-3 (GSK3A per assay name; protocol says GSK3B). The assay can be described thus: compounds binding glycogen synthase kinase-3 – biochemical, small-molecule microarray, 635 nm fluorescence, GSK3A, primary screen (AID 1103). Further: the record names both GSK3A and GSK3B. The settings on record: fluorescence 635 nm, higher = more signal.
In assay [7] the target is Epidermal growth factor receptor (Homo sapiens) (UniProt P00533). The assay can be described thus: compounds binding epidermal growth factor receptor – biochemical, small-molecule microarray, 635 nm fluorescence, primary screen (AID 1104).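 Further: score merges 667 nm emission intensity with spot signal to noise over triplicate slides.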 The settings on record: EGFR binding, higher = more signal.
Sequence of Epidermal growth factor receptor (Homo sapiens) (P00533 whole entry, looked up): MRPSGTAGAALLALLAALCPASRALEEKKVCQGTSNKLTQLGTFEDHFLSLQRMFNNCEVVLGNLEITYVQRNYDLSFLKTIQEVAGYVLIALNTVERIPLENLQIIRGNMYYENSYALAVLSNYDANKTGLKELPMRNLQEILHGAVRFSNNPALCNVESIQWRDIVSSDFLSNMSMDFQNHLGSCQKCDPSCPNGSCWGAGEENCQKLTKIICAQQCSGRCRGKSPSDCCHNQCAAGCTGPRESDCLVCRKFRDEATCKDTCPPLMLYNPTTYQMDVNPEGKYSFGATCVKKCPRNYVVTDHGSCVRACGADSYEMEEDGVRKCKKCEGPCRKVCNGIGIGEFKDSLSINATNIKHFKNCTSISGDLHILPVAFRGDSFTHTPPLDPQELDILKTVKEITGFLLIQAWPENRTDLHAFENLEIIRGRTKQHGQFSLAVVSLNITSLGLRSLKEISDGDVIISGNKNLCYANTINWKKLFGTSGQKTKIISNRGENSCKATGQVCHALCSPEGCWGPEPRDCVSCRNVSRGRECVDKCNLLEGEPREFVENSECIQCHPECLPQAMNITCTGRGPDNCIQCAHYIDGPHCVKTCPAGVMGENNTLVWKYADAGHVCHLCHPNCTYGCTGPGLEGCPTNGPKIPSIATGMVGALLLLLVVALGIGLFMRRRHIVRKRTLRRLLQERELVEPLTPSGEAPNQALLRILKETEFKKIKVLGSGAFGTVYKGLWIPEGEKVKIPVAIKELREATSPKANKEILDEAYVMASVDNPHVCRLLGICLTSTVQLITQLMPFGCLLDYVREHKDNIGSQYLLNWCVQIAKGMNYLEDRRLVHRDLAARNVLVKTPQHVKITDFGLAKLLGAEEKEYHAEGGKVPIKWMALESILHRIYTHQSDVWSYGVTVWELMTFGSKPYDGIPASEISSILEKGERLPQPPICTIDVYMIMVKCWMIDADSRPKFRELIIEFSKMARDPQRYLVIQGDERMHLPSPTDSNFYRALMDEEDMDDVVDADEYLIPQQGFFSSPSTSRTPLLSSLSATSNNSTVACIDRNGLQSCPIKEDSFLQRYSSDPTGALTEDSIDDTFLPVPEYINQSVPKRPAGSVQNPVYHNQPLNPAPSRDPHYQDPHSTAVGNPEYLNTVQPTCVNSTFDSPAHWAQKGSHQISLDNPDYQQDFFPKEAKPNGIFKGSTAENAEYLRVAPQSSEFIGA
The target in assay [8] is Follistatin-related protein 3 (Homo sapiens) (UniProt O95633). The assay can be described thus: compounds binding follistatin-related protein 3 – biochemical, small-molecule microarray, 635 nm fluorescence, primary screen (AID 1105).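 Further: score merges emission near 667 nm and signal to noise per printed spot across three slides.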 The settings on record: FSTL3 binding, higher = more signal.
Sequence of Follistatin-related protein 3 (Homo sapiens) (O95633 whole entry, looked up): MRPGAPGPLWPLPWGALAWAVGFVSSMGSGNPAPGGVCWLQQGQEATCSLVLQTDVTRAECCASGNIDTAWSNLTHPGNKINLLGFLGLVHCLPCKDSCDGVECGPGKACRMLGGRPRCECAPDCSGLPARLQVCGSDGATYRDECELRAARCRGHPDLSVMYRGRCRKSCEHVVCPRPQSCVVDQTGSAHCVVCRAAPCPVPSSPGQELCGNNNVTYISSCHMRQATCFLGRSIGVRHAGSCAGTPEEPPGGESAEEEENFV
For assay [9], the target named is Dickkopf-related protein 1 (Homo sapiens) (UniProt O94907). The experiment in a line: small molecules binding DKK1 protein – biochemical, small-molecule microarray, 635 nm fluorescence scan, primary screen (AID 1106).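 Further: score merges emission near 667 nm with signal to noise over three replicate slides.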 The settings on record: higher = more signal.
Sequence of Dickkopf-related protein 1 (Homo sapiens) (O94907 whole entry, looked up): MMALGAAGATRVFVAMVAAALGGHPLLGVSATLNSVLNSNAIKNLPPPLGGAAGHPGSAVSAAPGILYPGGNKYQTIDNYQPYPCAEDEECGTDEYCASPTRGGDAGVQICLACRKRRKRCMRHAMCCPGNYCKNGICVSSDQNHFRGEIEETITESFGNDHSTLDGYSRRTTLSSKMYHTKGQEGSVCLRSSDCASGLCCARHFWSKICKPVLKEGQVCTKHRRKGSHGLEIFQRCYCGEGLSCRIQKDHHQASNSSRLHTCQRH
For assay [10], the system named is Inhibin beta A chain (activin A). The assay can be described thus: small molecules binding activin A – biochemical, small-molecule microarray, 635 nm fluorescence scan, primary screen (AID 1107).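 Further: mouse activin A protein probed at 4.33 µg/mL on printed slides; score merges bound-protein fluorescence near 667 nm with spot signal-to-noise.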 The settings on record: INHBA, higher = more signal.
Assay [11] relates to Human papillomavirus type 1a protein E7 (residues 44-93). The assay can be described thus: small molecules binding HPV E7 44-93 – biochemical, small-molecule microarray, residues 44-93, 635 nm fluorescence, primary screen (AID 1108).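 Further: E7 fragment applied at 1 µg/mL in TBST for 1 h at 4 C; score combines spot fluorescence with its signal to noise ratio.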 The settings on record: fluorescence 635 nm, higher = more signal.
A short description of assay [12]: hepatitis C replication reporter changes, two-sided – Huh7 cells, luciferase reporter, HCV replication inhibitor project, primary screen (AID 1109).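 Further: huh7 hepatoma cells harbouring a luciferase neomycin HCV replicon reporter; luciferase luminescence as measure of HCV replicon replication; test concentration not given here.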 The settings on record: Huh7 HCV replicon luciferase reporter, 48 h; higher = more signal.
The target in assay [13] is Left-right determination factor 2 (Homo sapiens) (UniProt O00292). The assay can be described thus: small molecules binding LEFTY2 protein – biochemical, small-molecule microarray, 635 nm fluorescence scan, primary screen (AID 1110). The settings on record: higher = more signal.
Sequence of Left-right determination factor 2 (Homo sapiens) (O00292 whole entry, looked up): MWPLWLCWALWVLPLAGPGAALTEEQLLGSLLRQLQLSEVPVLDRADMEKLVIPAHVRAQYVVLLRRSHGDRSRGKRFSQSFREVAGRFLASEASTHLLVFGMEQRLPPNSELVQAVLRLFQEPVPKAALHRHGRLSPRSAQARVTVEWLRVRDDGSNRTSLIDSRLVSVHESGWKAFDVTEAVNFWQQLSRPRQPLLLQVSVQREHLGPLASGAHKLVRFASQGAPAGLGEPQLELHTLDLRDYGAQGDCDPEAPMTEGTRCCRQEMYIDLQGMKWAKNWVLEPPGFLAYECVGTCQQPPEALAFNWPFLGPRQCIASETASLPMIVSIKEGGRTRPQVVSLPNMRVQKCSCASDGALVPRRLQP
Assay [14] has as its target Calmodulin-1 (Homo sapiens) (UniProt P0DP23). The assay can be described thus: small molecules binding calmodulin-1 with EGTA – biochemical, small-molecule microarray, Cy5-labelled CALM1, profiling panel (AID 1111).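 Further: labelled calmodulin applied in Tris saline Tween buffer holding calcium plus EGTA and DTT.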 The settings on record: Cy5-CALM1 binding fluorescence, higher = more signal.
Assay [15] has the same target. The experiment in a line: small molecules binding Ca-loaded calmodulin-1 – biochemical, small-molecule microarray, Cy5-labelled CALM1, plus calcium, artefact control for SMM control-protein annotation, profiling panel (AID 1112).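 Further: score merges spot fluorescence with signal to noise from triplicate slides.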 The settings on record: Cy5-CALM1 binding fluorescence, higher = more signal.
Assay [16] is described as follows: probe aWnt5a binding to arrayed compounds – biochemical, biotinylated probe, 635/667 nm fluorescence, primary screen (AID 1113).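 Further: score merges 667 nm fluorescence intensity with signal-to-noise per printed feature.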 The settings on record: small-molecule microarray, higher = more signal.
Assay [17] is described as follows: probe aShh binding to arrayed compounds – biochemical, biotinylated probe, 635/667 nm fluorescence, primary screen (AID 1114).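 Further: probe is biotin-labelled aShh protein from a stem cell growth factor screen; measures binding of labelled protein to compounds printed on the slide; score merges feature fluorescence at 667 nm with signal-to-noise.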 The settings on record: small-molecule microarray, higher = more signal.
Assay [18] in a line: probe aNog binding to arrayed compounds – biochemical, biotinylated probe, 635/667 nm fluorescence, primary screen (AID 1115).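 Further: probe is biotinylated aNog protein used at 0.15 µg/mL for 1 h at 4 C; z-score combines 667 nm fluorescence of each spot with its signal to noise.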 The settings on record: small-molecule microarray, higher = more signal.
For assay [19], the target named is Torsin-1A-interacting protein 1 (Homo sapiens) (UniProt Q5JTV8). The assay can be described thus: compound microarray binding of lysate hLAP1 – cell lysate, small-molecule microarray, COS7 lysate, 635/667 nm fluorescence, primary screen (AID 1116). The settings on record: 635 nm fluorescence, higher = more signal.
Sequence of Torsin-1A-interacting protein 1 (Homo sapiens) (Q5JTV8 whole entry, looked up): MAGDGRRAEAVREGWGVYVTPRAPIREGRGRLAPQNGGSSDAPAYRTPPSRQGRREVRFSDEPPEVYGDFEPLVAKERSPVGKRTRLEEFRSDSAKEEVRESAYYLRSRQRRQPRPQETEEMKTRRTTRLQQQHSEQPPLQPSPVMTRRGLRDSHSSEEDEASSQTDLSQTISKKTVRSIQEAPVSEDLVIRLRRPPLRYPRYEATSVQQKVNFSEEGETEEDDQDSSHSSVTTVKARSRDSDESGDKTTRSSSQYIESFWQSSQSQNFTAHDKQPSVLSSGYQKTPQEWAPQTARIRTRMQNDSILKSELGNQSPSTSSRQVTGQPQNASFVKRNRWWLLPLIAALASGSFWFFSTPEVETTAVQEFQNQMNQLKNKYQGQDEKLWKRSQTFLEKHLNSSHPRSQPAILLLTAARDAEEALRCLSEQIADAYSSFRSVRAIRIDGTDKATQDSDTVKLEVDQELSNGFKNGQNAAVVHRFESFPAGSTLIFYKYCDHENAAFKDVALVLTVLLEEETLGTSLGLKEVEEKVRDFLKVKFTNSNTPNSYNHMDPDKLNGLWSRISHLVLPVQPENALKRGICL
The target of assay [20] is Alpha-bungarotoxin (Bungarus multicinctus) (UniProt P60615). The experiment in a line: compounds binding labelled alpha-BTX control protein – biochemical, small-molecule microarray, Alexa647 label, 635/667 nm fluorescence, artefact control for SMM control protein annotation, profiling panel (AID 1117). The settings on record: alpha-BTX-A647 binding fluorescence, higher = more signal.
Sequence of Alpha-bungarotoxin (Bungarus multicinctus) (P60615 whole entry, looked up): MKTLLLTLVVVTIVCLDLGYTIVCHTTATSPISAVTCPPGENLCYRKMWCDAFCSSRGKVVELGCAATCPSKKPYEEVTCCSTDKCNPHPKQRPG

Calls of active or inactive are those of the source.

With `CN(C)C(=O)[C@@]1(Cc2ccccc2CN=[N+]=[N-])N=C(c2ccc(OCCCO)cc2)O[C@H]1c1ccccc1CN=[N+]=[N-]`, the composite z-score in assay [1] was 1.03; in [2] it was 0.832; in assay [3] it was 0.915; in assay [5] it was 0.871; in assay [6] it was -0.581; in assay [7], -0.167. Further, the composite z-score was -0.0464 in assay [8]; -0.687 in assay [9]; 0.846 in assay [10]; 1.27 in assay [11]; -0.462 in assay [13]; 1.69 in assay [14]. Also, the composite z-score in assay [15] stood at 1; in assay [16] it was 0.0655; in assay [17], 0.551; in assay [18], 0.771; in [19] it was 1.56; in [20] it was 1.11. The z-score in assay [4] was 1.2 (inactive); in assay [12] it was -2.63.
For `C=CCNC(=O)[C@H]1[C@@H]2C(=O)O[C@@H](c3ccccc3)[C@@H](c3ccccc3)N2[C@@H](c2ccc(O)cc2)[C@]12C(=O)Nc1ccc(C#CC3(O)CCCCCC3)cc12`, the composite z-score was 1.38 in [1]; 0.0898 in assay [2]; 0.105 in [3]; 0.155 in [5]; 0.373 in assay [6]; -0.612 in assay [7]. For the same compound, the composite z-score was -0.0182 in assay [8]; 0.0926 in assay [9]; 0.697 in [10]; 0.903 in assay [11]; 0.405 in [13]; 0.823 in assay [14]. For the same compound, the composite z-score in assay [15] is 0.215; in [16], -0.036; in assay [17], 0.0358; in assay [18], 0.557; in assay [19], 0.854; in assay [20], 0.448. The z-score in assay [4] is 0.558 (inactive); in [12], -0.979.
In the case of `O=C1NC(=O)C2C1C=CC(C(O)c1ccco1)N2Nc1ccccn1` (stereo not given), the composite z-score in [1] was 0.76; in assay [2], -0.0191; in [3], 0.0668; in assay [5], 0.32; in [6], 0.03; in assay [7], 0.217. In addition, the composite z-score is -0.374 in assay [8]; -0.172 in assay [9]; 1.01 in assay [10]; -0.45 in assay [11]; -0.111 in assay [13]; -0.334 in [14]. Moreover, the composite z-score in assay [15] was -0.0734; in [16], -0.2; in [17], 0.111; in [18], -0.295; in assay [19] it was 0.38; in assay [20] it was 0.0104. Moreover, the z-score in [4] is 1.69 (inactive); in assay [12], 0.314.
In the case of `C=CC1c2cc(O)c(OC)cc2CCN1Cc1cc2c(cc1Br)OCO2` (stereo not given), the composite z-score in assay [1] is 1.59; in [2], 0.276; in assay [3], 1.04; in assay [5] it was -0.0398; in assay [6] it was -0.277; in [7], 0.0492. The composite z-score in assay [8] was 0.327; in assay [9] it was 0.565; in assay [10], 1.9; in assay [11], -0.483; in assay [13], 0.15; in [14], -0.941. Also, the composite z-score is -1.24 in assay [15]; -0.1 in assay [16]; 0.199 in [17]; 0.2 in assay [18]; 1.69 in assay [19]; 0.271 in assay [20]. Moreover, the z-score in [4] was 0.203 (inactive); in assay [12] it was -2.93.
Regarding `CC(C)C[C@@H]1NC(=O)[C@@H]2C[C@H](C(=O)NCCCCN(C)C)[C@H](c3cccc(OCCO)c3)N2C1=O`, the composite z-score in assay [1] was 1.66; in assay [2] it was -0.224; in [3], 0.0176; in [5], -0.272; in assay [6], -1.24; in assay [7] it was -0.0053. For the same compound, the composite z-score is -0.135 in assay [8]; 0.212 in [9]; 0.266 in assay [10]; 0.314 in assay [11]; -0.113 in assay [13]; 0.0053 in [14]. Further, the composite z-score in assay [15] is -0.0276; in assay [16], -0.221; in assay [17], -0.138; in [18] it was -0.313; in assay [19], -0.249; in assay [20], -0.555. The z-score was -0.464 (inactive) in assay [4] and -0.138 in [12].
